Measurements reported in the supplement of paper PMC11732987, “Enantioselective OTUD7B fragment discovery through chemoproteomics screening and high-throughput optimisation” (Communications Chemistry, 2025).

Legend:
Assay in all cases: log2 ratio of Biotin-Ahx-Ub-VS probe labelling (fragment/DMSO); higher = less target engagement (more negative = stronger competition), active = hit call of the paper (q ≤ 0.05, log2 ratio ≤ -1)
Conditions in all cases: compound concentration: 200 uM; treatment time: 3 h
OTUD6B = biological target: T1, OTUD6B (UniProt Q8N6M0)
T1 sequence (whole entry): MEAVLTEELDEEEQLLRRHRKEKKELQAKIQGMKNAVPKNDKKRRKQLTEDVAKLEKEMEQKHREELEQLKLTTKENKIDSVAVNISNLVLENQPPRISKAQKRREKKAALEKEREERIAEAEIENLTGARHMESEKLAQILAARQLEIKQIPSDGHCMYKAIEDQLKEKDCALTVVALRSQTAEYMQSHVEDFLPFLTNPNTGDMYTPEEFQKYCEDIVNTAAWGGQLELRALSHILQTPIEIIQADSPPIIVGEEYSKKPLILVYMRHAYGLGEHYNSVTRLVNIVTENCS
Outline: (§1)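 HEK293T lysate (495 µg per sample, in Tris/CHAPS/IGEPAL buffer with protease inhibitors) was treated in triplicate with fragment at 200 µM or with DMSO for 3 h. It was then treated with Biotin-Ahx-Ub-VS (0.5 µM final) for 1 h. Labelled DUBs were NeutrAvidin-enriched, digested with LysC and trypsin, and run by diaPASEF LC-MS/MS. Spectronaut label-free quantities were global-median-normalised. Values are average log2 ratios fragment/DMSO by unpaired t-test, using proteins with ≥2 unique peptides.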

OTUD7B = biological target: T2, OTUD7B (UniProt Q6GQQ9)
T2 sequence (whole entry): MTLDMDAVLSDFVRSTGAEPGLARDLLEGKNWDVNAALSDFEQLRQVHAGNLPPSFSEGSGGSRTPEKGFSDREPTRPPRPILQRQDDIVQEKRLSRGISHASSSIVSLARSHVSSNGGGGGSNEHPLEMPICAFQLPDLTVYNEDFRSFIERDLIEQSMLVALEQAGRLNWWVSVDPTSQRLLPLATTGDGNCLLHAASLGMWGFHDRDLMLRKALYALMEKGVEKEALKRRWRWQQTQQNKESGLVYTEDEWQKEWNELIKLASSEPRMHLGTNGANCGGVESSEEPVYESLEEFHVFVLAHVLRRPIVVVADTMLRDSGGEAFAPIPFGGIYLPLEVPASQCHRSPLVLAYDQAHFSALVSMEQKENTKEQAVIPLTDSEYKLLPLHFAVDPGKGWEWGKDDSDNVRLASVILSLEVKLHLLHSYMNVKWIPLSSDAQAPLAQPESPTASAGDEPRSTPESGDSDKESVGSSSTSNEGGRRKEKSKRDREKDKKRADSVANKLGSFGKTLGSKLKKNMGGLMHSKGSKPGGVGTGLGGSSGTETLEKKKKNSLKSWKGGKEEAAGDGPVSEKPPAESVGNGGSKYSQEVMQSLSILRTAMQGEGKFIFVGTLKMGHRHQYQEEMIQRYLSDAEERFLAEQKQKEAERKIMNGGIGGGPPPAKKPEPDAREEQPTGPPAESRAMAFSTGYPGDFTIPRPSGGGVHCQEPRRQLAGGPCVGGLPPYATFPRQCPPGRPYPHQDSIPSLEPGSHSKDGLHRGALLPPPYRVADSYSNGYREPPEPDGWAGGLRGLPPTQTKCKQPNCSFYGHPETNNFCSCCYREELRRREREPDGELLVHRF
Outline: as §1

PRPF8 = PRPF8 (UniProt Q6P2Q9)
Outline: as §1

PSMD7 = biological target: T3, PSMD7 (UniProt P51665)
T3 sequence (whole entry): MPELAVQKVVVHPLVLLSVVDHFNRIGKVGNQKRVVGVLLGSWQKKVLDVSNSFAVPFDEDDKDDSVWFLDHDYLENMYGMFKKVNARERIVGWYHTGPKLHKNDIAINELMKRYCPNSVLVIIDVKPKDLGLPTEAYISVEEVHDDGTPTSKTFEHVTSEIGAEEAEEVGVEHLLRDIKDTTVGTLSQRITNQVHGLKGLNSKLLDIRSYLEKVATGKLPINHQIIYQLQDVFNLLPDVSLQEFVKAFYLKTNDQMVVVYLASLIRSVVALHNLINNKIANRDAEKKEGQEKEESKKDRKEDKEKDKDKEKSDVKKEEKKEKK
Outline: as §1

UCHL1 = UCHL1 (UniProt P09936)
Sequence of UCHL1 (P09936 whole entry, looked up): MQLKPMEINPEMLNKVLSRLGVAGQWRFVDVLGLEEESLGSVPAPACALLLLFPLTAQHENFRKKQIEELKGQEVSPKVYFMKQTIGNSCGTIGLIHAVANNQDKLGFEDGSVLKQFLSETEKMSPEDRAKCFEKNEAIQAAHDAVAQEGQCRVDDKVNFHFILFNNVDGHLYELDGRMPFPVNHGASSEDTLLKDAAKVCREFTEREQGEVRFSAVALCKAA
Outline: as §1

UCHL3 = biological target: T4, UCHL3 (UniProt P15374)
T4 sequence (whole entry): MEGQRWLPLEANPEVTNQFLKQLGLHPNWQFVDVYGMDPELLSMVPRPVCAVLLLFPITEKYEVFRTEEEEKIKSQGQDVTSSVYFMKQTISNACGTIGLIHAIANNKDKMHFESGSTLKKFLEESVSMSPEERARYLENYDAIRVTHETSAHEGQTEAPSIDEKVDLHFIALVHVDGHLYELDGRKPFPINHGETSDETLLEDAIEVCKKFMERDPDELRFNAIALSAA
Outline: as §1

UCHL5 = biological target: T5, UCHL5 (UniProt Q9Y5K5)
T5 sequence (whole entry): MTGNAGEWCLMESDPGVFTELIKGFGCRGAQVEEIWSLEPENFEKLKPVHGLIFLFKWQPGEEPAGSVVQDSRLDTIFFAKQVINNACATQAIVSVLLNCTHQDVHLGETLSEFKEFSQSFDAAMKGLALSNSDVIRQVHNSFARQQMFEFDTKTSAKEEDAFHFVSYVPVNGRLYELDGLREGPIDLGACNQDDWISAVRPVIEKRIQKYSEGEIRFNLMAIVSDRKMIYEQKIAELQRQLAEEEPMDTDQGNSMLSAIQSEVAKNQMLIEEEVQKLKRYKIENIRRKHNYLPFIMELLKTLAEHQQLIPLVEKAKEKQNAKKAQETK
Outline: as §1

USP10 = USP10 (UniProt Q14694)
Sequence of USP10 (Q14694 whole entry): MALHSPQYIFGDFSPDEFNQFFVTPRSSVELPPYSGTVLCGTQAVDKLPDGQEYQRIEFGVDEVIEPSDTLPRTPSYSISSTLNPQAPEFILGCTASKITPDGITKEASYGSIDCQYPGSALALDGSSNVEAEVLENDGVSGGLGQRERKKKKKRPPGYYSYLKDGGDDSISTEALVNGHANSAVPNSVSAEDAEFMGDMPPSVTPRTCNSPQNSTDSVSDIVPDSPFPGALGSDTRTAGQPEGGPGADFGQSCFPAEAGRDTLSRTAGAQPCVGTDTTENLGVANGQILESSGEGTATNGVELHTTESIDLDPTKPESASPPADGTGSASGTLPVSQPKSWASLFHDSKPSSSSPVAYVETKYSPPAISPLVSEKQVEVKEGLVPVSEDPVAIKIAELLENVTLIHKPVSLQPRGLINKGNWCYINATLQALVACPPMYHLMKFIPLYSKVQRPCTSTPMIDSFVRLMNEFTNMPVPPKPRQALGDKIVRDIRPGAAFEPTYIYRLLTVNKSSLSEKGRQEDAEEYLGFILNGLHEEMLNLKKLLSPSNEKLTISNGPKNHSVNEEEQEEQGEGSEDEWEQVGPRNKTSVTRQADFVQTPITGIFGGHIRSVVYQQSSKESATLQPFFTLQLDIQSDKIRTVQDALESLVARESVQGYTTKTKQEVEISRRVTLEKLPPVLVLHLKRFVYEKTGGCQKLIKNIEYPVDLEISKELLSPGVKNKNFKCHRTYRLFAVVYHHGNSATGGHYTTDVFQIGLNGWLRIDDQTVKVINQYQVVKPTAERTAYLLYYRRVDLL
Outline: as §1

USP15 = biological target: T6, USP15 (UniProt Q9Y4E8)
T6 sequence (whole entry): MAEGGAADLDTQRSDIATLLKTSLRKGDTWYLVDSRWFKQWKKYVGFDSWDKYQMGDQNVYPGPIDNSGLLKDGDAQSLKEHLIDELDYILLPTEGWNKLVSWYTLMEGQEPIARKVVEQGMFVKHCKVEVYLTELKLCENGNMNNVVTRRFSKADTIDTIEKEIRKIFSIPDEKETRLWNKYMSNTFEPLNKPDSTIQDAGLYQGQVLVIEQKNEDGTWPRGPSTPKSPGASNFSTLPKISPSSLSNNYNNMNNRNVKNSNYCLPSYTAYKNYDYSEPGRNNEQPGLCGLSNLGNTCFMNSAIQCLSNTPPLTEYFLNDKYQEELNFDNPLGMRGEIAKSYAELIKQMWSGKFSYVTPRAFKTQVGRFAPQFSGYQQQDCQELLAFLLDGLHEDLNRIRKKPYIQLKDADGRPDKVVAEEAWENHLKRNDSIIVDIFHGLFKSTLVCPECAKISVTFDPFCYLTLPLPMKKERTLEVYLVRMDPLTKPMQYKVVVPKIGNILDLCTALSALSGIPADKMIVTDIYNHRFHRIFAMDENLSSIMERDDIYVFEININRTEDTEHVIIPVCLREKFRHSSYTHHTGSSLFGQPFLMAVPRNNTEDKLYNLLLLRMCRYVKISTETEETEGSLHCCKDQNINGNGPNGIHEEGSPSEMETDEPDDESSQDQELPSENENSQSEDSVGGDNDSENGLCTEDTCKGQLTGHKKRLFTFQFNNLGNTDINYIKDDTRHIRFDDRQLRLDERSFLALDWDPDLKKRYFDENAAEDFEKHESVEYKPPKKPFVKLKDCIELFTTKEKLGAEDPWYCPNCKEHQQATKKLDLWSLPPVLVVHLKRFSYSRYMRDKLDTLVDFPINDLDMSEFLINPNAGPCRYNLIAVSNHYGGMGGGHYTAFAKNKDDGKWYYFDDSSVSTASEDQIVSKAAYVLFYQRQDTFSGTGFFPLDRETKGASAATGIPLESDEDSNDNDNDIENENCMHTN
Outline: as §1

USP16 = USP16 (UniProt Q9Y5T5)
Sequence of USP16 (Q9Y5T5 whole entry, looked up): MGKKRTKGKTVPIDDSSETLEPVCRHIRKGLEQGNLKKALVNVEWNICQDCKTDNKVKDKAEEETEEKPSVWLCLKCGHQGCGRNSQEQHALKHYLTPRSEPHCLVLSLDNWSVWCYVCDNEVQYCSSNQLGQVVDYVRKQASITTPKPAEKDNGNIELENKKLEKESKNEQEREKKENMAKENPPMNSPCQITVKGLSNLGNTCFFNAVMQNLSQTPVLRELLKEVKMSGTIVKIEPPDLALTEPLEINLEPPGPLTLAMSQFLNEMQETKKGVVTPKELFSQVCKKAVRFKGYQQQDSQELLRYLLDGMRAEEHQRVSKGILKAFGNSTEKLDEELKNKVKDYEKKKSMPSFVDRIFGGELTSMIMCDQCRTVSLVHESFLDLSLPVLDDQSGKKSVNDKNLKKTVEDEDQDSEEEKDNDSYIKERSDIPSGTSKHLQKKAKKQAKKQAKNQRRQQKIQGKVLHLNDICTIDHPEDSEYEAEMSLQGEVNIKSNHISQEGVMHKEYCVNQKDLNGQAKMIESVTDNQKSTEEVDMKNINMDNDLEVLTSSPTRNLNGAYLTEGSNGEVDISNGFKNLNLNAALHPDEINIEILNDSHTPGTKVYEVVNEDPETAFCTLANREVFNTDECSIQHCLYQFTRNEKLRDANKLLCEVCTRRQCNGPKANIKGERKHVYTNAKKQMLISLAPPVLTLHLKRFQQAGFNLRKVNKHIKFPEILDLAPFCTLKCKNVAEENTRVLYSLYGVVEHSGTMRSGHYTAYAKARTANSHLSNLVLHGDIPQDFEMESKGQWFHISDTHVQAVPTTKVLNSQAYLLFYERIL
Outline: as §1

Measured: log2 ratio of Biotin-Ahx-Ub-VS probe labelling

Cc1conc1C1CN(C(=O)CCl)C1
active: OTUD7B -1.6 | UCHL1 -2.04 | USP15 -1.15
inactive: OTUD6B -0.688 | PRPF8 -0.125 | PSMD7 -0.499 | UCHL3 -0.637 | UCHL5 -0.912 | USP10 -0.254 | USP16 -0.0913
